USP30 block: inhibitors of human USP30 deubiquitinase; Q70CQ3; purified USP30, Ub-rhodamine cleavage fluorescence; inhibition, % at 25 µM; actives 5.3% (n = 47,000); AID 1645860
USP28 inh: blocks human USP28 ubiquitin-rhodamine cleavage. Q96RU2. purified USP28, Ub-rhodamine cleavage fluorescence, 30 min. inhibition, % at 25 µM. actives 3% (n = 47,000)
OTUD3 block: blocks human OTUD3 ubiquitin-rhodamine cleavage | Q5T2D3 | purified OTUD3, Ub-rhodamine fluorescence, 2 h | inhibition, % at 25 µM | actives 0.7% (n = 47,000) | AID 1645858
USP17 block: inhibitors of human USP17 deubiquitinase | actives 6.5% (n = 47,000) | inhibition, % at 50 µM | purified USP17, Ub-rhodamine cleavage fluorescence, 3 h | AID 1645855
Target sequence (A8MUK1 whole entry, looked up): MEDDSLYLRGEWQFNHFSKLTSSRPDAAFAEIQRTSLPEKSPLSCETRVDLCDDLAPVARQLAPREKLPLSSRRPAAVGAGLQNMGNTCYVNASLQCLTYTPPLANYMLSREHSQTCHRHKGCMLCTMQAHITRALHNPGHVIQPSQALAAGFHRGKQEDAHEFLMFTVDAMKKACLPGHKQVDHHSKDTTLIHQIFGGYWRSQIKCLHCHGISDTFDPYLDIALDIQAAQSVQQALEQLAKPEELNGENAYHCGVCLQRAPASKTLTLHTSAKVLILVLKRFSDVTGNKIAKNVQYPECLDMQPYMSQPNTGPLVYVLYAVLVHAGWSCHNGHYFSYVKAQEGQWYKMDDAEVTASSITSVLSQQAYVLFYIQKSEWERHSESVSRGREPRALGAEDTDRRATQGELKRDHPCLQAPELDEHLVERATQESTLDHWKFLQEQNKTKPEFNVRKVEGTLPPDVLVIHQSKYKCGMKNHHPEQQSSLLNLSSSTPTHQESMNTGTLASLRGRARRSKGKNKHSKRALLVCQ
The depositor's hits bear a star; i = inactive; / = no result given. Sampled rows, rich in hits. Any-hit rate of the full collection: about 11%. Cut-off read from the data, not from the text of the source: active = inhibition above about 30%; inactive = the rest.

SMILES	USP30 block	USP28 inh	OTUD3 block	USP17 block
O=C(C1CCCC1)N1CCC(c2nc3c(nnn3Cc3cccc(Cl)c3)c(=O)[nH]2)CC1	26	15	-4	7
O=C(NCCC(=O)N1CCC2(CC1)NCCc1[nH]cnc12)c1ccccc1	-30	-22	-21	-14
COc1ccc(NS(=O)(=O)c2cccc(NC(=O)CC(=O)c3ccc([N+](=O)[O-])cc3)c2)cc1	/	/	0	76*
CC(C)CCN1C[C@H]2CCN(Cc3ccccc3)CC[C@H]2S1(=O)=O	-8	-2	4	-10
Cn1c(CCNC(=O)c2ccco2)nc2cc([N+](=O)[O-])ccc21	27	12	16	-4
O=C(CC1(O)C(=O)Nc2ccccc21)c1cccc(Cl)c1 (configuration not stated)	/	/	0	-7
COc1ccc(-c2noc(-c3nnn(-c4ccccc4Cl)c3C)n2)cc1	9	-5	-5	4
O=C(Nc1ccc2[nH]ccc2c1)C1CCN(S(=O)(=O)c2ccccc2)CC1	45*	10	2	29
O=C(CSc1n[nH]c(-c2ccc(F)cc2)n1)Nc1ccc(F)cc1	-1	-3	-5	-7
Cc1cc(NC(=O)CN2[C@H](Cc3ccccc3)C[C@H]3NC(=O)CCCC[C@@H]32)nn1C	10	0	3	6
COc1ccc(C(NC(=O)c2nc3n(n2)-c2ccccc2S(=O)(=O)N3)C(C)C)cc1 (configuration not stated)	14	18	3	33*
CCN1C(=O)c2cccnc2Sc2cc(NC(=O)c3ccc(Cl)s3)ccc21	-63	51*	0	-15
Cc1cccc2cc(CN(Cc3ccc4c(c3)OCO4)C(=O)NCc3ccccc3)c(=O)[nH]c12	36*	23	13	20
O=c1c(Cc2ccccc2)coc2ccccc12	24	50*	12	12
COc1ccc(S(=O)(=O)NCc2cnn3ccccc23)cc1C	1	0	0	3
COC(=O)COc1ccc(/C=N/NC(=O)c2ccc(CN3CCc4ccccc4C3)cc2)cc1	54*	17	-4	25
O=c1[nH]c2ccccc2c(=O)n1CCc1nc(-c2ccncc2)no1	7	-6	-7	-11
O=C(CCc1cccnc1)N1CCCC2(CCCN2Cc2cccc(F)c2)C1 (configuration not stated)	44*	9	-2	11
CS(=O)(=O)c1cccc(-c2nnc(NC(=O)c3ccc(Cc4ccccc4)cc3)o2)c1	35*	19	13	5
O=C(Nc1cccc(C(F)(F)F)c1)c1ccc2c(c1)SC1=NS(=O)(=O)CCN12	-4	2	0	35*
CC(C)(C)c1ccc(Cn2nnc3c(=O)[nH]c(C4CCN(S(=O)(=O)c5ccc(S(=O)(=O)NC6CC6)cc5)CC4)nc32)cc1	10	32*	11	64*
Cc1ccc(NC(=O)CCc2nc(CSc3nnc(-c4ccco4)o3)no2)c(C)c1	-60	-8	-6	-27
Cc1nn(C)cc1CN1CCc2nc(-c3ccccn3)[nH]c(=O)c2C1	-49	-24	-1	-68
COc1ccc2c(c1)c1ncn(Cc3ccc4c(c3)OCO4)c(=O)c1n2C	48*	11	10	35*
CN(C)S(=O)(=O)c1ccc(NC(=O)c2ccccc2-c2ccc(C(F)(F)F)cc2)cc1	13	7	2	-8
SMILES	USP30 block	USP28 inh	OTUD3 block	USP17 block
O=C(NC1CC1)c1nc(-c2ccc(N3CCCCC3)nc2)no1	19	0	0	-9
CCCc1nc2c(sc3nc4c(cc32)COC(C)(C)C4)c(=O)n1CC(=O)Nc1ccccc1C	0	2	9	62*
c1ccc(-c2cc3c(NCc4ccccn4)ncnc3s2)cc1	26	26	16	35*
CCOC(=O)c1ccccc1NC(=O)C(=O)CC(=O)c1ccc(OC)cc1	-18	24	0	31*
Cc1cccc(NC(=O)C(Sc2ccc(NC(=O)c3ccccc3C(=O)O)cc2)c2ccccc2)c1 (configuration not stated)	-38	-15	-37	-23
O=C(NC1CCCCC1)C(c1ccc(F)cc1)N(Cc1ccccc1)C(=O)CN1C(=O)c2ccccc2S1(=O)=O (configuration not stated)	45*	15	9	7
c1ccc(-n2nnc(-c3noc(-c4ccccn4)n3)c2-c2ccncc2)cc1	4	20	-6	64*
O=C(NNS(=O)(=O)c1ccc(F)cc1)C1CCN(S(=O)(=O)c2ccccc2)CC1	17	31*	7	7
Cc1ccccc1Cc1nc(-c2ccnc(N3CCOCC3)c2)no1	13	32*	9	9
CSc1ccccc1C(=O)Nc1sc2c(c1C(N)=O)CCC(C)C2 (configuration not stated)	-1	12	-9	80*
Cc1cc(NC(=O)C2CCCN(S(=O)(=O)N3CCCCCC3)C2)no1 (configuration not stated)	-7	-9	-8	-2
CCCS(=O)(=O)N1CC[C@H]2[C@H]1CCN2c1ccc(C)nn1	-23	-6	-8	-25
O=C(O)c1cccc2ncc(-c3ccc4ccccc4c3)nc12	-48	-12	1	-16
Cc1ccc(CN2CC[C@H]3CO[C@H](CNC(=O)c4ccno4)[C@H]3C2)o1	-11	-9	-3	-37
O=C(NC1CCCC1)c1cccc(-c2ccc(N3CCCC3)nc2)c1	-40	-3	-19	51*
Cc1cc(C)cc(NC(=O)Cc2nnc3ccc(-c4nc(C)no4)cn23)c1	-22	-4	0	0
O=C(CCC1=NS(=O)(=O)c2ccccc2N1)NCCc1ccc(Cl)cc1	1	-1	-9	-4
O=C(NCc1cccnc1)c1cccc(-c2ccc(N3CCCC3)nc2)c1	/	/	-3	-1
O=C(CCCc1nnc2c(=O)n(-c3cccc(F)c3)ccn12)NCc1ccc(Cl)cc1	-38	-10	-7	35*
Nc1ncnc2c1c(-c1ccccc1)c(-c1ccccc1)n2CCc1ccc(F)cc1	45*	0	11	44*
COc1ccccc1C(=O)N1CCC(S(=O)(=O)c2ccc(-c3ccco3)cc2)CC1	27	26	16	56*
CN(C)c1ccc(-c2noc(C(=O)NCc3ccncc3)n2)cc1	31*	26	14	10
Cc1nn(-c2ccc(Cl)cc2)c(C)c1S(=O)(=O)N1CCC(C(=O)NC2CC2)CC1	14	7	2	12
Cc1cccc(C(=O)Nc2nnc(-c3ccc(Cl)cc3)s2)c1	27	12	10	12
